# Compounds with a hit are over-represented: about 3.9% of the library has one in this group of screens.
# Anthrax LF prot: blocks Bacillus anthracis lethal factor protease. P15917. multiplex microsphere protease cleavage assay, LF. inhibition, % at 10 µM. 360,000 tested, 0.12% active; further: plate controls were buffer without enzyme for full effect and enzyme alone for no effect
# SARS 3CLpro inh: SARS-CoV 3CLpro protease inhibition | 290,000 tested, 0.14% active | inhibition, % at 6 µM | recombinant SARS-CoV 3CLpro, quenched FRET peptide cleavage | P0C6X7; in the data active means inhibition above about 12%
# BoNT A protease: inhibitors of Botulinum neurotoxin A light chain protease | inhibition, % at 10 µM | multiplex microsphere protease substrate cleavage, flow cytometry | 360,000 tested, 0.17% active | AID 588499; further: plate controls were buffer without enzyme for full effect and enzyme alone for no effect
# Autofluor counter: compound fluorescence in toxin protease inhibitor counterscreen | 360,000 tested, 3.1% active | fluorescence intensity (test concentration not listed) | AID 624483 | compound autofluorescence counterscreen, microsphere flow cytometry; hits give high values; in the data active means fluorescence intensity above about 16000; inconclusive means no clear call, values can overlap the other calls
# BoNT F protease: blocks Botulinum neurotoxin F light chain protease | 360,000 tested, 0.22% active | Multiplex microsphere protease cleavage assay, flow cytometry | inhibition, % at 10 µM; in the data active means inhibition above about 35%, passing the limit was not always enough; inconclusive means no clear call, values can overlap the other calls; further: plate controls were buffer without enzyme for full effect and enzyme alone for no effect
# VHR inh abs: blocks human VHR1 dual specificity phosphatase; recombinant VHR phosphatase, pNPP absorbance; inhibition, % at 13.3 µM; 290,000 tested, 0.52% active; AID 1654; in the data active means inhibition above about 50%
# The depositor's hits bear a star; ? = inconclusive; · = not tested or not shown. Unless noted, no stated cut-off is given here; in the data, active means inhibition above about 30%; inconclusive means no clear call, values can overlap the other calls; inactive means below that.
SMILES,Anthrax LF prot,SARS 3CLpro inh,BoNT A protease,Autofluor counter,BoNT F protease,VHR inh abs
CCOC(=O)Cc1csc(NC(=S)NC(=O)c2ccc(F)cc2)n1,1,8,0,2380,-7,7
Cc1cccc(NC(=O)C(C)Sc2nc3ccccc3c(=O)n2CCCN2CCOCC2)c1 (stereo not drawn),-12,·,-51,18006*,-63,·
COc1cc(NC(=O)c2ccc(-c3ccc(F)c(F)c3)c3ccoc23)cc(OC)c1OC,1,·,1,3328,-3,·
O=C(O)C(CCCCNS(=O)(=O)c1ccc(F)cc1)NS(=O)(=O)c1ccc(F)cc1 (stereo not drawn),-6,0,-2,3381,-2,16
CCOC(=O)C1CCN(Cc2cn[nH]c2-c2ccccc2)CC1,3,-1,-1,20102*,-2,27
CC(C)Sc1ncnc2[nH]ncc12,-3,·,0,3032,6,·
COc1cccc(/C=C/C(=O)OCC(=O)c2c[nH]c3ccccc23)c1OC,15,0,39*,4789,-9,-6
O=C(CCNS(=O)(=O)c1ccc(Cl)cc1)NCc1cccnc1,-3,3,-1,23127*,-1,15
COC(=O)c1ccc(NC(=O)COc2ccc(S(=O)(=O)N3CCCCC3)cc2)cc1,2,5,2,23051*,2,24
COc1ccc(NC(=O)c2cccnc2N2CCCCC2)cc1,-2,-3,0,2444,2,12
CCOC(=O)CC(=O)CSc1ccc2nnc(-c3ccc(F)cc3)n2n1,0,9,1,10492,5,11
O=C(Cn1cnc2c(nnn2Cc2ccc(F)cc2)c1=O)NC1CCCC1,0,-5,3,22114*,4,-1
O=C(Nc1ccc(F)cc1F)N1CCCCC1c1cccnc1 (stereo not drawn),0,2,?,22683*,-1,8
COCCCNCCCCOc1c(Cl)cc(C)cc1Br,-4,0,?,22891*,-8,34
CCOC(=O)Cn1cc(C=C2C(=O)N(C)C(=O)N(C)C2=O)c2ccccc21,22,2,-1,3338,40*,7
CCOC(=O)c1sc(NC(=O)c2cc3ccccc3o2)nc1C,0,-5,0,4428,1,13
O=C(CSc1ncccn1)N1CCC(Cc2ccccc2)CC1,-1,0,-1,4824,-6,-10
COc1ccc(C)cc1NC(=O)c1ccoc1C,2,0,0,2987,0,-24
CCCN(CCC)C(C(=O)Nc1cccc(OC)c1)c1ccccc1 (stereo not drawn),-4,4,2,22137*,3,29
N#CC1=C(N)Oc2n[nH]c(-c3ccccc3)c2C1c1cccnc1 (stereo not drawn),-1,1,0,4132,-7,36
O=C(O)c1ccc(Cl)c(S(=O)(=O)NCc2cccnc2)c1,-2,5,-1,3280,0,16
CCOC(=O)c1c(/N=C/c2c(O)n(-c3ccccc3F)c(=S)[nH]c2=O)sc2c1CCCC2,56*,1,57*,3294,24,16
O=C(NCCc1ccc(Cl)cc1)c1ccc(S(=O)(=O)N2CCCC2)cc1,-3,·,-1,?,-2,·
CCOC(=O)c1sc2nc(CC(=O)OC)nc(NCCN(CC)CC)c2c1C,-3,-4,3,18785*,2,45
O=C(CCCCCn1c(=S)[nH]c2ccccc2c1=O)N1CCOCC1,1,5,0,4155,0,17
SMILES,Anthrax LF prot,SARS 3CLpro inh,BoNT A protease,Autofluor counter,BoNT F protease,VHR inh abs
Cc1ccccc1-c1nc(CS(=O)(=O)CC(=O)NCCCN2CCCC2)c(C)o1,-3,2,0,5990,-12,13
Cn1nc(C(=O)NNC(=O)c2cccc(Cl)c2)ccc1=O,-2,·,-1,4106,-4,·
COc1ccc(CN2CCOCC2)cc1,8,4,0,2373,1,52*
CCn1c(SCC(=O)N2CCN(c3ccc(F)cc3)CC2)nnc1-c1ccncc1,1,-4,-2,20103*,-4,14
CCOc1ccccc1NC(=O)c1ccc(S(=O)(=O)N(C)c2ccccc2)cc1,-13,·,0,3483,-8,·
CCC1=Nc2cc(C(=O)NCCN3CCCC3)ccc2Sc2ccccc21,-3,-1,1,7341,-4,58*
Cc1cccc(NC(=O)c2ccc(NS(=O)(=O)c3cccc4cccnc34)cc2)c1,15,·,-3,4620,?,·
c1ccc(CNc2ncnc3c2cnn3-c2ccccc2)cc1,-2,-4,0,16180*,-6,16
CC1=C(C(=O)OCC(C)C)C(c2ccsc2)NC(=O)N1 (stereo not drawn),-5,1,0,16729*,-3,15
C=CCNc1nc(Nc2ccc(OC)c(OC)c2)c2sc(-c3ccccc3)cc2n1,-30,·,1,3078,-50,·
CC1CCc2c(sc(NC(=O)COC(=O)c3ccccc3NCc3ccco3)c2C#N)C1 (stereo not drawn),-9,0,-1,22501*,-2,10
CCN(CC)c1nc2ccccc2nc1-n1nc(C)cc1C,-2,2,?,24280*,0,19
COc1ccc(CC(=O)N[C@@H]2c3cc(OC)c(OC)cc3C[C@H]2O)cc1,-5,·,0,2925,-4,·
Cc1c(C(=O)N2CCCC2)oc2c1-c1nn(CC(=O)NCCCN3CCCCC3C)cc1CC2 (stereo not drawn),-2,-6,-2,6297,10,56*
OC1c2cc(Cl)cc(Cl)c2N=C2CCCN21 (stereo not drawn),7,·,0,3804,-1,·
CCOc1ccc(-c2nnc3sc(-c4ccccc4OC)nn23)cc1,-10,2,0,8923,1,·
CC(C)CCn1c(CN2CCN(Cc3ccccc3)CC2)nc2c1c(=O)[nH]c(=O)n2C,-1,-2,-1,22665*,-1,3
CCCCn1c(=O)c(C(=O)c2ccccc2)nc2ccccc21,-1,1,-7,21629*,-7,7
CCn1nnnc1-c1ccc(OC)c(S(=O)(=O)NCc2ccccc2)c1,-6,1,0,3452,-5,0
Cc1ccc2c(c1)[C@@H]1CN(C)CC[C@@H]1N2C(=O)Nc1cccc(C(F)(F)F)c1,-3,2,-3,23738*,-5,25
COc1ccc(Cn2cc(CN3CC(N4CCN(C5CCN(C)CC5)CC4)CS3(=O)=O)nn2)cc1 (stereo not drawn),5,·,1,6014,7,·
COc1cc(C2=NOC(C(=O)NCc3ccco3)C2)cc(OC)c1OC (stereo not drawn),-4,2,-1,8211,-9,3
O=C(c1cc(-c2ccco2)on1)N1CCN(C(c2ccccc2)c2ccccc2)CC1,-6,-1,4,21890*,2,19
CC(C)C(NC(=O)COc1ccc2ccccc2c1)C(=O)N/N=C/C=C/c1ccccc1 (stereo not drawn),2,1,-1,22567*,-1,14
CCc1cc(-c2n[nH]c(=S)n2-c2cccc(C)c2)cs1,-9,-1,11,18843*,11,-6

# Bioassay records from PubChem.
